Test results from PubChem BioAssay (NCI).
“And” between values parts separate entries of the source, which are not always exact repeats. Equal entries are not always repeated. Compounds without any hit were thinned out: in the full panel of roughly 83,000, 20% have a hit.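 Testing used 96-well plates and a 48-hour single-concentration exposure. Example: -40 means 40% of the starting cells died.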 The source made the active and inactive calls. The calls were made as follows: active = growth percent below 10; inactive = the rest.

System: HL-60(TB) leukemia
Assay: NCI-60 one-dose screen, 48 h (100 = growth as untreated, 0 = no growth, -100 = all killed)
Details: 10 µM unless noted

Row | Structure (SMILES) | growth
1 | CCOC(=O)c1cnc2ccccc2c1Cl | 122% (inactive)
2 | O=[N+]([O-])c1ccccc1N(S(=O)(=O)c1ccccc1)S(=O)(=O)c1ccccc1 | 5.52% (active) and 108% (inactive)
3 | O=C(Cn1ccc2ccccc21)Nc1ccc(-c2nc3ccccc3s2)cc1 | 99.9% (inactive)
4 | COc1ccc(C2NC(=O)Nc3ccccc32)c(OC)c1 (centres undefined) | 93.2% (inactive)
5 | Cc1ccc(-c2nc([P+](c3ccccc3)(c3ccccc3)c3ccccc3)c(N3CCOCC3)o2)cc1 | -27.7% (active)
6 | O=C1c2ccccc2C(=O)N1OCc1ccccc1 | 94.2% (inactive)
7 | O=C(O)c1ccc[n+](CC(=O)N2CCN(c3cc4c(cc3F)c(=O)c(C(=O)O)cn4C3CC3)CC2)c1 | 97.6% (inactive)
8 | Cc1cc(O)ccc1C1=NN(c2ccc(S(N)(=O)=O)cc2)C(=O)CC1 | 4.22% (active)
9 | O=C(/C=C/c1ccc(Cl)cc1)c1cccc(Nc2nc(Nc3ccccc3)nc(Nc3ccccc3)n2)c1 | 95.9% (inactive)
10 | Cc1ccc2nc(C)c(-c3nnc(SCc4ccc(C#N)cc4)o3)n2c1 | 111% (inactive)
11 | O=C(Nc1cccc([N+](=O)[O-])c1)Nc1cccc([N+](=O)[O-])c1 | 13% (inactive)
12 | Cc1cc2c(F)c(Oc3ncnn4cc(OC[C@@H](C)OC(=O)[C@H](C)N)c(C)c34)ccc2[nH]1 | 12.6% (inactive)
13 | Nc1c(C(=O)Nc2ccccc2Cl)sc2nc3c(cc12)C(O)CCC3 (centres undefined) | 0.926% (active)
14 | CCN(CC)CCC(=O)c1cccc2ccccc12 | 102% (inactive)
